RAD52 anneal inh = RAD52 (human) annealing inhibition; recombinant RAD52 DNA annealing, FRET fluorescence; AID 651710; 360,000 compounds, 0.46% hits; P43351; inhibition, % at 18.7 µM;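 active = every replicate showing at least 50% inhibition; inconclusive = mean inhibition at least 50% but not in every replicate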
F508del corr = correctors of CFTR F508del function in bronchial epithelial cells; 350,000 compounds, 0.36% hits; AID 720511; CFBE cells, YFP halide quenching; stimulated with forskolin plus potentiator P3; % fluorescence drop versus neutral controls; activity (quench increase), % at 7.58 µM;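 active = mean added fluorescence quench of at least 8% versus neutral control, with both replicates also reaching 8%; inconclusive = only one of the mean or replicate conditions met; inactive = mean below 8% and not both replicates reaching 8%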;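 note: cells transiently co-express mutant CFTR-F508del with the halide-sensitive YFP; corrector assay measuring rescue of mutant channel to the surface after 24 h compound exposure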
PvdQ acylase = blocks Pseudomonas aeruginosa PvdQ acylase activity; purified PvdQ acylase, fluorescence plate reader; inhibition, % at 10 µM; 340,000 compounds, 0.063% hits; in the data active = inhibition above about 30%, passing the limit was not always enough; inconclusive = no clear call, values can overlap the other calls;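 note: 0% = vehicle neutral wells and 100% = reference inhibitor wells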
RAD54 inh = blocks human RAD54 Holliday junction branch migration; Q92698; FAM/BHQ fluorescence; inhibition, % at 10.4 µM; 360,000 compounds, 0.14% hits; AID 602329;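 active = mean normalized replicate activity at least 40 and at least half of replicates scoring 40 or more; inconclusive = only one of the two criteria met; inactive = mean below 40 and under half of replicates reaching 40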;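 note: 0% = median of neutral control wells and 100% = median of positive control wells; inhibitors cause a drop in the FAM fluorescence signal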
Glyco luc inh = N-linked glycosylation inhibition; D54 ERlucT glycosylation luciferase reporter, 24 h; percent of 100 nM tunicamycin response; 360,000 compounds, 0.23% hits; reporter increase, % at 12.5 µM; AID 588692;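 active = mean luciferase reporter signal, scaled so untreated is 0 and the glycosylation-blocking control 100, at or above a set limit in every replicate; inconclusive = mean reaches the limit but not every replicate does; inactive = mean below the limit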;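 note: luciferase carries N-glycosylation sites so blocking glycosylation raises the light; 0% = median of neutral control wells and 100% = median of 100 nM tunicamycin wells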
dFosB activator = enhances mouse delta FosB homodimer DNA binding; P13346; purified delta FosB, TAMRA-CDK5 oligo fluorescence polarization; percent of positive-control signal above neutral wells; activation, % at 25 µM; 340,000 compounds, 0.99% hits;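 active = mean activation above about 17%, with every replicate also reaching it, limit read from the data, passing the limit was not always enough; inconclusive = only one of the two conditions met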
Target sequence (P13346 whole entry, looked up): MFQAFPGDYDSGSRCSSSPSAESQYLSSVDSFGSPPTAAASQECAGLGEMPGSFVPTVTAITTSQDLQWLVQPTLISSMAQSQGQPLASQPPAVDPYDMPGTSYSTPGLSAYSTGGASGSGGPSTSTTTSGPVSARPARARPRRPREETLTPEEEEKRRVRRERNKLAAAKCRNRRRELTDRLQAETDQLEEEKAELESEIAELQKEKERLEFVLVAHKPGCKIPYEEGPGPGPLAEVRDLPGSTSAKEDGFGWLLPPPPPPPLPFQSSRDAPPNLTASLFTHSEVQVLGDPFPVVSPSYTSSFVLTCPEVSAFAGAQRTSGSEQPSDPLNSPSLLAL
* = called active by the depositor; i = inactive; ? = inconclusive; / = no result given; ! = not active in a repeat. The list is not random: actives were taken first. Their share in the collection is about 1.5%.

SMILES	RAD52 anneal inh	F508del corr	PvdQ acylase	RAD54 inh	Glyco luc inh	dFosB activator
CCOc1ccc(C2c3c(oc4cc(C)c(C)cc4c3=O)C(=O)N2CCCN(C)C)cc1OC (stereo unspecified)	-2	-2	13	7	0	29*
COc1cccc2oc3ccc(C#CC4(N)CCCCC4)cc3c(=O)c12	-2	3	-10	51*	-7	-19
CCN(CC)c1ccc2nc3c4ccccc4c(=O)cc-3oc2c1	-30	2	/	/	/	/
COc1ccc(N=c2cc(-c3ccc(O)cc3)oc3ccccc23)cc1	-11	/	-11	/	10	42*
O=C(C[C@@H]1CC[C@H]2[C@@H](COC[C@H](O)CN2Cc2ccc3c(c2)OCO3)O1)Nc1ccc(-c2ccccc2)cc1	5	9.6*	/	1	/	/
Cc1ccc(OCCNC(=O)c2cccc(S(=O)(=O)NCc3ccccc3)c2)cc1	3	10*	1	9	19	-4
CC(=O)Nc1nc2c(s1)CCc1ccccc1-2	2	1	-7	9	7	-4
Cc1ccc(S(=O)(=O)NCCC(=O)NNC(=O)c2ccccc2Cl)cc1C	-4	0	-1	4	1	-2
Cn1nc(C(F)(F)F)c(/C=N/OC(=O)c2ccccc2)c1SCc1ccc(Cl)cc1	/	/	-11	-7	73*	-2
Nc1ccn(C2OC(CO)C(O)C2F)c(=O)n1 (stereo unspecified)	-79	0	/	-9	0	/
COc1ccc(S(=O)(=O)N2CCCCN3[C@H](CO)[C@H](c4ccc(C5=CCCCC5)cc4)[C@H]3C2)cc1	60*	-1	/	-6	/	/
Cc1ccc2nc(N(CCN(C)C)C(=O)/C=C/c3cccs3)sc2c1	11	1	0	/	0	10
CCCCCCC(=O)N(O)C1CC(=O)N(c2ccc(Br)cc2)C1=O (stereo unspecified)	/	/	3	1	68*	-13
O=C1N[C@@H](Cc2ccccc2)[C@@H](c2ccco2)O1	-28	0	49*	-1	4	6
CO[C@H]1CN(C)C(=O)c2ccc(NC(=O)C3CCCCC3)cc2OC[C@@H](C)N(C(=O)c2ccccc2)C[C@H]1C	1	-2	/	7	/	/
COc1ccccc1N(O)C1CC(=O)N(c2ccc(Br)cc2)C1=O (stereo unspecified)	/	/	0	-7	1	-9
Clc1ccc(OCCN2CCOCC2)cc1Cl	/	/	-4	0	1	1
Cc1ccccc1S(=O)(=O)N1CCCCN2[C@@H](CO)[C@@H](c3ccc(-c4ccccc4)cc3)[C@@H]2C1	-30	-2	/	-1	/	/
COc1ccc(OC)c(-c2c3cc(O)c(=O)cc-3oc3cc(O)c(O)cc23)c1	/	/	3	/	-13	46*
C[C@@H]1CCCCO[C@@H](CN(C)S(=O)(=O)c2ccc(F)cc2)[C@@H](C)CN([C@H](C)CO)C(=O)c2cc(NC(=O)Nc3ccc(C(F)(F)F)cc3)ccc2O1	-18	0	/	-1	/	/
CCCC(=O)NC(NC(=S)Nc1ccc(N=Nc2ccccc2)cc1)C(Cl)(Cl)Cl (stereo unspecified)	-11	8.6*	17	-1	30*	7
COc1cc(-c2nccc3cc4c(cc23)OCO4)cc(OC)c1OC	-4	9.2*	-10	3	?	-8
C[C@@H](O)C#Cc1cnc2c(c1)C(=O)N([C@@H](C)CO)C[C@H](C)[C@H](CN(C)C(=O)Cc1ccccn1)O2	-22	-4	/	1	/	/
O=C(Nc1ccc(F)cc1)N1C[C@@H]2N[C@H](C1)C2c1ccc(-c2ccccc2F)cc1 (stereo partly specified)	55*!	-7	/	/	/	/
COc1ccc(-c2ccc3c(c2)[C@@H]2[C@@H](CCN2C(=O)Cc2ccccn2)[C@@H](CO)N3C)cc1	/	2	/	25	/	/
SMILES	RAD52 anneal inh	F508del corr	PvdQ acylase	RAD54 inh	Glyco luc inh	dFosB activator
NC(=O)CC(NC(=O)Cc1cccc2ccccc12)c1ccc(NCc2ccccn2)c([N+](=O)[O-])c1 (stereo unspecified)	7	1	-17	1	0	-4
COc1ccc(S(=O)(=O)N2CC[C@@H]3[C@@H](CO)N(C)c4ccc(-c5ccc(F)cc5)cc4[C@@H]32)cc1	-9	12*	/	-2	/	/
N#Cc1ccc(-c2cccnc2)nc1SCc1ccc(Cl)c(Cl)c1	-19	0	5	1	-4	9
CCCNC(=O)C[C@H]1C[C@@H]2c3cc(NS(C)(=O)=O)ccc3O[C@@H]2[C@H](CO)O1	1	-1	/	-5	/	/
COc1ccc(-n2nc(C(=O)Nc3ccc4c(c3)OCO4)c3ccccc3c2=O)c(OC)c1	/	/	9	-1	2	13
CN1/C(=C/c2cccc[n+]2C)Sc2ccccc21	42	1	-3	62*	15	16
CC(=O)N1CCc2c(sc(NC(=O)c3ccc4c(c3)OCCO4)c2C#N)C1	-126	10*	3	-6	23	-9
C[C@@H]1CCCCO[C@H](CN(C)CC2CC2)[C@H](C)CN([C@@H](C)CO)C(=O)c2cc(NC(=O)c3ccccc3)ccc2O1	52*	0	/	12	/	/
Cc1cccc(N2CCN(Cc3cn(C)nc3-c3ccccc3F)CC2)n1	-14	9.1*	-21	/	9	3
COc1ccc(C#Cc2cccc(-c3nc(C(=O)N4CCN(C)CC4)cc4c3[C@@H](CCO)N(S(=O)C(C)(C)C)C4)c2)cc1OC (stereo partly specified)	-14	-3	/	/	/	/
NS(=O)(=O)c1ccc(S(=O)(=O)N(CCc2ccccc2)Cc2ccccn2)cc1	-5	8.4*	-4	-8	-2	-10
C=C/C=C/[C@@H]1C(=C)CN2[C@H]1[C@H](Cc1ccccc1)OC(=O)[C@@H]2Cc1ccccc1	-31	-1	/	-17	/	/
O=C(NCc1ccccn1)[C@@H]1[C@@H](CO)[C@@H]2Cn3c(cccc3=O)[C@H]1N2CC1CCCCC1	57*	0	/	11	/	/
CCOc1ccccc1-c1c2cc(O)c(=O)cc-2oc2cc(O)c(O)cc12	/	/	-2	/	-13	51*
O=S(=O)(c1ccccc1)N1C[C@@H]2N[C@H](C1)C2c1ccc(/C=C/c2ccccc2)cc1 (stereo partly specified)	87*!	-6	/	/	/	/
COc1ccc(-c2oc3ccc(-c4cc(OC)c(OC)c(OC)c4)cc3c2C#Cc2ccccn2)cc1	-19	8.8*	-5	6	1	-8
Cc1ccccc1S(=O)(=O)N1CCCCN2[C@H](CO)[C@@H](c3ccc(-c4ccccc4)cc3)[C@H]2C1	70*	-3	/	6	/	/
Cc1cccc(NC(=O)CSc2nc(N)c(NC(=O)c3cccs3)c(=O)[nH]2)c1	-9	1	15	4	2	-1
CC(=O)C1=C(C)OC(N)=C(C#N)C1c1cc([N+](=O)[O-])ccc1Cl (stereo unspecified)	-6	/	-9	/	29*	-1
CO[C@H](CN(C)C(=O)c1ccccc1F)[C@@H](C)CN([C@H](C)CO)S(=O)(=O)c1ccc(C)cc1	5	0	/	6	/	/
c1ccc2c(c1)nc(N1CCOCC1)c1c3ccccc3[nH]c21	14	1	-8	/	39*	-2
COc1cccc2c1C(=O)c1c(O)c3c(c(O)c1C2=O)C[C@](O)(C(C)=O)C[C@H]3O[C@@H]1C[C@@H](N)[C@@H](O)[C@@H](C)O1	i	31*	-8	-30	-14	-351

Screens from PubChem.
